Results filed as inconclusive are left out. Activity calls are given as the source filed them. The call rests on the fitted dose curve; in most records, active means well fitted inhibition curve with a large enough effect; inconclusive means small, poorly fitted or top-dose-only effect; inactive means flat fitted curve, though single readings scatter. Where a SMILES comes first, the peptide text is derived from it. Bridges are numbered along the chain shown (N, C = ends). [ ]: non-standard residue; d: D form. hArg = N=C(N)NCCCC[C@H](N)C(=O)O; Mpa = O=C(O)CCS
What follows are molecules tested on KB-3-1 (assay: Cytotoxic Profiling of Annotated Libraries Using Quantitative High-Throughput Screening (AID 1296008; further: nearly all actives have a fitted effect of over 60% in size)). Conditions: Five cell lines viability, CellTiter-Glo ATP luminescence, 48-72 h, hits give low values.
Source text: Cell-based phenotypic screening is a commonly used approach to discover biological pathways, novel drug targets, chemical probes and high-quality hit-to-lead molecules. Many hits identified from high-throughput screening campaign are ruled out through a series of follow-up potency, selectivity/specificity, and cytotoxicity assays. Prioritization of molecules with little or no cytotoxicity for a more in-depth downstream evaluation influence the future direction of projects, so cytotoxicity profiling of the screening libraries at early stage is essential for increasing the likelihood of candidate success. […] For the annotated library, we also examined the primary targets and mechanistic pathways regularly associated with cell death. To our knowledge, this is the first study to use high-throughput screening to profile large libraries for cytotoxicity assessment in both normal and cancer cell lines. In summary, the results generated here constitutes a valuable resource for the scientific community and provides insight on identifying cytotoxic compounds with particular mechanisms of action, and prioritizing compounds with suitable cytotoxicity profile for further evaluation.
A pintool (Kalypsys) was used to transfer 23 nL of compound solution to the 1536-well assay plates. After 48 or 72 hr incubation at 37 degree Celsius, 5% CO2 and 95% humidity, 2.5 uL of CellTiter-Glo (Promega) was dispensed into each well using a dispenser (Aspect Automation, St. Paul, MN) with solenoid valves (Lee Valves, Westbrook CT). Plates were left at room temperature for 10 min before imaging the ATP-coupled luminescence using a ViewLux microplate imager (PerkinElmer, Waltham, MA).
On the % scale 0 is the no-effect control and ±100 the full control effect.

| Compound | max response |
| --- | --- |
| CCN(CC)C(=O)c1cccc(C)c1 | 13.2% (inactive) |
| Cc1ccc(S(=O)(=O)NC(=O)NC2CCCCCCC2)cc1 | 0.148% (inactive) |
| Cc1onc(-c2ccccc2)c1-c1ccc(S(N)(=O)=O)cc1 | 6.03% (inactive) |
| O=C(O)c1ccccc1C(=O)Nc1ccc(S(=O)(=O)Nc2nccs2)cc1 | 5.93% (inactive) |
| CN[C@@H]1[C@H](O)[C@H](NC)[C@H]2O[C@@]3(O)C(=O)C[C@@H](C)O[C@H]3O[C@@H]2[C@H]1O | 16.3% (inactive) |
| C[C@@H](N)C(=O)O | -23.1% (inactive) |
| CCCNC(C)C(=O)Nc1c(C)csc1C(=O)OC (stereo not given) | -16.9% (inactive) |
| CC1(C)[C@@H](OC(=O)CCC(=O)O)CC[C@]2(C)[C@H]3C(=O)C=C4[C@@H]5C[C@@](C)(C(=O)O)CC[C@]5(C)CC[C@@]4(C)[C@]3(C)CC[C@@H]12 | -3.96% (inactive) |
| CC1CCN(CCCC(=O)c2ccc(F)cc2)CC1 | -11.3% (inactive) |
| COc1ccc(-c2cc(=O)c3c(O)cc(O[C@@H]4O[C@H](CO[C@@H]5O[C@@H](C)[C@H](O)[C@@H](O)[C@H]5O)[C@@H](O)[C@H](O)[C@H]4O)cc3o2)cc1O | -15.8% (inactive) |
| NC(=O)[C@@H]1CSSCCC(=O)N[C@@H](CCCCN=C(N)N)C(=O)NCC(=O)N[C@@H](CC(=O)O)C(=O)N[C@@H](Cc2c[nH]c3ccccc23)C(=O)N2CCC[C@H]2C(=O)N1 ([Mpa][hArg]GDWPC-NH2; disulfide 1-7) | 3.01% (inactive) |
| CCCCOC(=O)c1ccc(N)cc1 | 0.229% (inactive) |
| Cc1[nH]c(C)c(Cl)c(=O)c1Cl | -14.2% (inactive) |
| C/C=C/C(=O)N(CC)c1ccccc1C | 21.1% (inactive) |
| CC1(C)S[C@@H]2[C@H](NC(=O)C(C(=O)O)c3ccccc3)C(=O)N2[C@H]1C(=O)O (stereo not given in full) | 3.76% (inactive) |
| CCOC(N)=O | -7.14% (inactive) |
| Nc1ccncc1N | 10.8% (inactive) |
| COc1ccc(O)cc1 | -0.988% (inactive) |
| CN1C[C@@H]2C[C@H]1CN2c1cc2c(cc1F)c(=O)c(C(=O)O)cn2C1CC1 | -8.4% (inactive) |
| CC(=O)Nc1ccc(C(=O)O)cc1 | -6.78% (inactive) |

| Compound | max response |
| --- | --- |
| COC(=O)N/N=C/c1c[n+]([O-])c2ccccc2[n+]1[O-] | -2.23% (inactive) |
| O=c1[nH]c(=O)c2ccccc2o1 | -4.12% (inactive) |
| CCc1nnc(NS(=O)(=O)c2ccc(N)cc2)s1 | 7.07% (inactive) |
| N[C@@H](Cc1ccc(O)cc1)C(=O)O | -4.34% (inactive) |
| O=C(O)CCC(=O)O | 7.68% (inactive) |
| Cc1cc(-n2nc3ccc(Cl)cc3n2)c(O)c(C(C)(C)C)c1 | 6.34% (inactive) |
| COc1ccccc1OCC(O)CO (stereo not given) | 4.34% (inactive) |
| Cc1ccc(C(C)C)c(O)c1 | 18.3% (inactive) |
| Cc1ccsc1C(=CCCN1CCC[C@@H](C(=O)O)C1)c1sccc1C | 3.88% (inactive) |
| OC(CCN1CCCC1)(c1ccccc1)C1CCCCC1 (stereo not given) | -9.13% (inactive) |
| NC(=O)NC1NC(=O)NC1=O (stereo not given) | -5.62% (inactive) |
| CO[C@@]1(NC(=O)C(C(=O)O)c2ccc(O)cc2)C(=O)N2C(C(=O)O)=C(CSc3nnnn3C)CO[C@@H]21 (stereo not given in full) | 4.1% (inactive) |
| CCOC(=O)OC(C)OC(=O)[C@@H]1N2C(=O)[C@@H](NC(=O)[C@H](N)c3ccccc3)[C@H]2SC1(C)C (stereo not given in full) | -3.71% (inactive) |
| Cc1ccc2c(c1)c1c3n2CCNC3CCC1 (stereo not given) | -0.231% (inactive) |
| CC[C@H](C)[C@H](N)C(=O)O | -15.9% (inactive) |
| O=C1CC[C@@H](C(=O)O)N1 | 18.1% (inactive) |
| O=C(Cn1ccnc1[N+](=O)[O-])NCc1ccccc1 | 0.421% (inactive) |
| CC(C)NC[C@@H](O)COc1ccc(CC(N)=O)cc1 | 3.62% (inactive) |
| CCOC(=O)[C@H](CCc1ccccc1)N[C@@H](C)C(=O)N1CCC[C@H]1C(=O)O | 7.19% (inactive) |
| C[C@]1(Cn2ccnn2)[C@H](C(=O)O)N2C(=O)C[C@H]2S1(=O)=O | 13.6% (inactive) |

— PubChem BioAssay (NCATS)
